Drawing on PubChem BioAssay (Tox21), this text covers Potency and outcome for 9 molecules.

Each structure is given as a SMILES string. Where “and” joins values, the source holds several entries; their conditions need not be identical. Identical values can stand only once. Inconclusive results are not listed. Some structures have more than one record in an assay (separate samples or runs), and their calls can disagree. Calls of active or inactive are those of the source. Unless noted, calls follow the shape of the dose curve; as a rule, active = well fitted curve in the direction sought with a large enough effect in the repeat runs; inconclusive = weak or mixed curves; inactive = no such curve, though single readings can be large; an effect the other way counts as inactive or inconclusive.

A short description of assay [1]: A CellTox Green Cytotoxicity Assay to monitor cytotoxicity in HepG2 cells - 8 hour (AID 1224890). Also: nearly all actives have a fitted effect of over 45% in size. Summed up: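 HepG2 cells were seeded together with the CellTox Green dye at 600 cells/well, left 5 h at 37 C/5% CO2, then given compounds in DMSO. Fluorescence from dye bound to dead-cell DNA was read repeatedly over 40 h of treatment at 37 C.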
The nature of assay [2]: qHTS assay to identify small molecule antagonists of the estrogen receptor alpha (ER-alpha) signaling pathway using the BG1 cell line in the presence of 0.1 nM 17-beta-estradiol - cell viability counter screen (AID 1259241). Also: nearly all actives have a fitted effect of over 40% in size. Also: potency is read from the fitted curve at half-maximal effect. Put shortly:
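CellTiter-Fluor read (30 min, 37C) on ER-alpha/ERE-luc VM7Luc4E2 cells; 22 hr compound treatment; agonist 0.1 nM E2 final; same-well multiplex.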
In general terms: Quantitative high-throughput screening tests each substance at several concentrations.

The nature of assay [3]: qHTS assay to identify small molecule antagonists of the androgen receptor (AR) signaling pathway using the MDA cell line in the presence of 0.5 nM R1881 - cell viability counter screen (AID 1259242). Also: nearly all actives have a fitted effect of over 45% in size. Summed up: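 MDA-kb2 cells (human breast carcinoma, stably carrying MMTV-luciferase reporter) were exposed to compounds with 0.5 nM R1881 (final) for 16 hr at 37C, 0% CO2; viability then read as live-cell protease fluorescence (CellTiter-Fluor, 30 min) in the same wells.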

Assay [4] concerns the target Estrogen receptor (Homo sapiens) (UniProt P03372). In words: qHTS assay to identify small molecule antagonists of the estrogen receptor alpha (ER-alpha) signaling pathway using the BG1 cell line in the presence of 0.1 nM 17-beta-estradiol (AID 1259244). Also: nearly all actives have a fitted effect of over 50% in size. Also: potency is read from the fitted curve at half-maximal effect. Put shortly: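 VM7Luc4E2 cells (endogenous full-length ER-alpha, stable 4xERE-luciferase) were grown 5 days in phenol red-free medium with charcoal-stripped FBS, then exposed 22 h at 37C to compounds plus 0.1 nM (final) 17beta-estradiol; ONE-Glo luminescence read-out.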

Assay [5] can be described thus: qHTS assay to identify small molecule HDAC inhibitors (AID 1259364). Also: nearly all actives have a fitted effect of over 45% in size. Also: potency is read from the fitted curve at half-maximal effect. Put shortly:
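Wild-type HCT-116 cells were plated overnight, exposed to compounds for 2 h at 37 °C, then given HDAC-Glo class I/II luminogenic reagent for 30 min at room temperature before luminescence was read.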

Assay [6] is described as follows: qHTS assay to identify small molecule agonists of the sonic hedgehog signaling (Shh) pathway - cell viability counter screen (AID 1259366). Also: nearly all actives have a fitted effect of over 50% in size. Summed up: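 Fluorescence from CellTiter-Fluor reports live cells in this counter screen. NIH/3T3-derived Gli1-Luc reporter cells receive test compounds for 24hr at 37C; reagent goes in at 23hr.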
Assay [7] is described as follows: qHTS assay to identify small molecule antagonists of the sonic hedgehog signaling (Shh) pathway - cell viability counter screen (AID 1259367). Also: nearly all actives have a fitted effect of over 55% in size. Also: potency is read from the fitted curve at half-maximal effect. Put shortly:
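NIH/3T3-derived Gli1-Luc reporter cells (2,000 per well) rested 4 hr at 37 C, then received DMSO compounds plus conditioned medium. After 23 hr of treatment, CellTiter-Fluor was added for 1 hr at 37C and fluorescence read.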

Assay [8] is described as follows: qHTS assay to identify small molecule agonists of the sonic hedgehog signaling (Shh) pathway (AID 1259368; calls by dose curve; also: series mostly up to about 92 µM; nearly all actives have a fitted effect of over 15% in size). Put shortly: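 NIH/3T3-derived 3T3Gli1-Luc cells carrying a stably integrated Gli1 response element–firefly luciferase reporter were plated, left 4 hr at 37 C, then given compounds in DMSO for 24 hr. Luminescence was read 30 min after adding luciferase reagent.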

Assay [9] in a line: qHTS assay to identify small molecule antagonists of the sonic hedgehog signaling (Shh) pathway (AID 1259369; calls by dose curve; also: nearly all actives have a fitted effect of over 45% in size; also: potency is read from the fitted curve at half-maximal effect). Put shortly:
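NIH/3T3-derived 3T3Gli1-Luc cells with stably integrated Gli1-Luc reporter were preincubated 4hr at 37 C, then given compounds in DMSO plus Shh conditioned medium and incubated 24hr. Firefly luciferase luminescence read after 30min reagent at room temperature.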

For assay [10], the target named is Estrogen receptor beta (Homo sapiens) (UniProt Q92731). Description: qHTS assay to identify small molecule agonists of the estrogen receptor beta (ER-beta) signaling pathway (AID 1259377; active = well fitted activation curve with a large enough effect in the signal ratio in the repeat runs, not every such curve was filed as active; the % refers to the signal ratio). Put shortly: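 Screening used GripTite ER-beta-UAS-bla cells held in 2% charcoal-stripped FBS medium. After overnight (16 hr) compound incubation at 37C, beta-lactamase activity was detected with a FRET substrate by fluorescence.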

Assay [11] is described as follows: qHTS assay to identify small molecule agonists of the androgen receptor (AR) signaling pathway in the presence of an antagonist - cell viability counter screen (AID 1259379). Also: nearly all actives have a fitted effect of over 25% in size. Also: potency is read from the fitted curve at half-maximal effect. Summed up:
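MDA-kb2 human breast carcinoma cells (stable MMTV-luciferase, AR/GR responsive) were seeded 3,000 cells/well, pre-incubated 5 hr at 37C without CO2, then given 3.0uM nilutamide and compounds at 15 concentrations for 16 hr. Viability was read by CellTiter-Fluor fluorescence.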

Assay [12] in a line: qHTS assay to identify small molecule agonists of the estrogen receptor beta (ER-beta) signaling pathway - cell viability counter screen (AID 1259380). Also: nearly all actives have a fitted effect of over 30% in size. Also: potency is read from the fitted curve at half-maximal effect. Summed up: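 ER-beta-UAS-bla HEK293T cells in medium with 2% charcoal-stripped FBS were preincubated 6 hr at 37C, dosed with compound in DMSO for 16 hr, then after the bla read, CellTiter-Glo was added for 30 min at room temperature; luminescence recorded.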

Assay [13] is described as follows: qHTS assay to identify small molecule antagonists of the estrogen receptor beta (ER-beta) signaling pathway - cell viability counter screen (AID 1259382). Also: series mostly up to about 92 µM; nearly all actives have a fitted effect of over 55% in size. Summed up: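 ER-beta-UAS-bla HEK293T cells (2,000/well, 2% charcoal-stripped FBS) were pre-incubated 6 hr at 37C, then given compound plus 1nM final 17-beta-estradiol for 16 hr. Viability was read in the same wells by CellTiter-Glo luminescence after 30 min at room temperature.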

The target in assay [14] is Estrogen receptor (Homo sapiens) (UniProt P03372). In words: qHTS assay to identify small molecule agonists of the estrogen receptor alpha (ER-alpha) signaling pathway in the presence of an antagonist (AID 1259383; calls by dose curve; also: top concentration of the series differs between compounds; nearly all actives have a fitted effect of over 15% in size). Summed up: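 VM7Luc4E2 cells (endogenous full-length ER-alpha, 4×ERE-luciferase) were precultured 5 days in phenol red-free medium with 10% charcoal-stripped FBS, given 10.0nM ICI-182,780 (final), then treated with compounds at 15 concentrations for 22hr at 37C; luminescence read with ONE-Glo.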

Assay [15] is described as follows: qHTS assay to identify small molecule agonists or antagonists of the thyroid stimulating hormone receptor (TSHR) signaling pathway - wild type cell line counter screen (AID 1259384; calls by dose curve). Put shortly:
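Wild-type HEK293 cells were plated 18 h at 37 C/5% CO2, pin-dosed with compound plus Ro20-1724 medium, held 30 min at room temperature, then given cAMP-d2 and anti-cAMP-cryptate; fluorescence was read after 1 h. Fifteen concentrations, triplicate.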

Assay [16] concerns the target Thyrotropin receptor (Homo sapiens) (UniProt P16473). Description: qHTS assay to identify small molecule antagonists of the thyroid stimulating hormone receptor (TSHR) signaling pathway (AID 1259385; calls by dose curve; also: nearly all actives have a fitted effect of over 20% in size). Summed up: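 TSHR-HEK293 cells were plated and held 18 h at 37C/5% CO2, then given compound plus Ro20-1724 and stimulated with TSH at 1.5 ng/mL final. After 30 min at room temperature, cAMP was detected with cAMP-d2/anti-cAMP-cryptate (1 h) by fluorescence.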

Assay [17] is described as follows: qHTS assay to identify small molecule HDAC inhibitors - cell viability counter screen (AID 1259365). Also: series mostly up to about 92 µM; nearly all actives have a fitted effect of over 50% in size. Summed up: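 To flag cytotoxic hits, 1,500 wild-type HCT-116 cells per well, plated the day before, receive test compounds for 2hr at 37 C before CellTiter-Glo reagent and a luminescence read.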
The target in assay [18] is Estrogen receptor beta (Homo sapiens) (UniProt Q92731). Description: qHTS assay to identify small molecule antagonists of the estrogen receptor beta (ER-beta) signaling pathway (AID 1259378; active = well fitted inhibition curve with a large enough effect in the signal ratio in the repeat runs, not every such curve was filed as active; the % refers to the signal ratio). Put shortly: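 ER-beta-UAS-bla HEK293T (GripTite) cells in 2% charcoal-stripped FBS medium were preincubated 6 hr at 37C, dosed with compound, then stimulated with 1 nM E2 (final) for 16 hr; beta-lactamase reporter read by B/G FRET fluorescence after 2 hr substrate loading.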

Assay [19] in a line: qHTS assay to identify small molecule phospholipidosis (PLD) inducers (AID 1259344; active = well fitted curve in the direction sought with a large enough effect; an effect the other way counts as inactive or inconclusive). Put shortly: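 HepG2 cells on collagen I, attached 4 h at 37 C, were co-treated with compound and LipidTOX Red dye for 24 h at 37 C, then fixed with paraformaldehyde plus Hoechst 33342 and imaged by high-content microscopy for phospholipid accumulation.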

Estrogen receptor (Homo sapiens), sequence (P03372 whole entry, looked up): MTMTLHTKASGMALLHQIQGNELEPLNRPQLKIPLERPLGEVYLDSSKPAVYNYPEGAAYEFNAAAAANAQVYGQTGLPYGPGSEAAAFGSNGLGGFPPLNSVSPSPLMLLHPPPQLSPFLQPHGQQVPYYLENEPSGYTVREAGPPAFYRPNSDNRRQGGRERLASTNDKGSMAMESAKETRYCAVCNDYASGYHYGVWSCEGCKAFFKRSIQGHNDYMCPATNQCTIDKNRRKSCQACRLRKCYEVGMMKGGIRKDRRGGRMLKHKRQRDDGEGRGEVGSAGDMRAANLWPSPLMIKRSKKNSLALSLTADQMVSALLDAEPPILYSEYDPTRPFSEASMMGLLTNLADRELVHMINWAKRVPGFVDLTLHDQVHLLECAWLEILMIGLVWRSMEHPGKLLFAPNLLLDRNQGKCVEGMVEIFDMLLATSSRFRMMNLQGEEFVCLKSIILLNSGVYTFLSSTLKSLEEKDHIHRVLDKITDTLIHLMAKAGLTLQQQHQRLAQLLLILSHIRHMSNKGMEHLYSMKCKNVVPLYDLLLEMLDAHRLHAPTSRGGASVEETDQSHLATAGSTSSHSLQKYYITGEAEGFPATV
Estrogen receptor beta (Homo sapiens), sequence (Q92731 whole entry, looked up): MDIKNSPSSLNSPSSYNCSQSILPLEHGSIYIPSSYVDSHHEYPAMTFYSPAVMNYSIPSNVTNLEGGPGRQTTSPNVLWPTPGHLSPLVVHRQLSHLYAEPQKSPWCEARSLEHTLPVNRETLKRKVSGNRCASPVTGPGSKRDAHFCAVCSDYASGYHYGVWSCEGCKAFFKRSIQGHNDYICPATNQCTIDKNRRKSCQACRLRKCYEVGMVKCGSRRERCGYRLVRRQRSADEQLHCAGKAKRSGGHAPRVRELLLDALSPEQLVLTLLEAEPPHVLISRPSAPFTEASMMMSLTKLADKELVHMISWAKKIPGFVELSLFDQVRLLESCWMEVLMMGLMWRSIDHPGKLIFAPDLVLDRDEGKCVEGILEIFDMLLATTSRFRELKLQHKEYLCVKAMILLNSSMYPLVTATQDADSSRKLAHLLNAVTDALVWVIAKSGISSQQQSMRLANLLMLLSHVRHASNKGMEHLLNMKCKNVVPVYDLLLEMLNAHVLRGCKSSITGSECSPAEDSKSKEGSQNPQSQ
Thyrotropin receptor (Homo sapiens), sequence (P16473 whole entry, looked up): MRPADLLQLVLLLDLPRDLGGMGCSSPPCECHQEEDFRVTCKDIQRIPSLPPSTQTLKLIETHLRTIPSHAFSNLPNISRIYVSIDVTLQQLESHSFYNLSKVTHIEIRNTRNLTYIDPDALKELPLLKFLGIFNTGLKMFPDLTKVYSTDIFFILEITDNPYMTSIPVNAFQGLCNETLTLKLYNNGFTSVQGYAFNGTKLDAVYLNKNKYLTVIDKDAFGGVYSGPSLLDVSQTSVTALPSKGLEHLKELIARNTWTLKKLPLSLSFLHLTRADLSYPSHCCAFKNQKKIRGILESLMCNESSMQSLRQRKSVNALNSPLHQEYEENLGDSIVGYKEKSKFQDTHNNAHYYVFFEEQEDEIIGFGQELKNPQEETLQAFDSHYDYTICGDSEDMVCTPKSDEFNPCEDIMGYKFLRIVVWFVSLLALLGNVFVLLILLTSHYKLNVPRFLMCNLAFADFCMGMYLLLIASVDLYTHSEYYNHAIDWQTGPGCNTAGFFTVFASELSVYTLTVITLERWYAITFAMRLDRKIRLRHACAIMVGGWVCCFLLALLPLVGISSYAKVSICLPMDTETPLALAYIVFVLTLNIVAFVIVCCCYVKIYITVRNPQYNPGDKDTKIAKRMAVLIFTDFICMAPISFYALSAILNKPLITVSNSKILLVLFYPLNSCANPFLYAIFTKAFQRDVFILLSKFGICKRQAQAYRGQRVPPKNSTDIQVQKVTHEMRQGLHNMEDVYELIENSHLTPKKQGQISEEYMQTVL

As to `CC(C)(C)C(=O)C1C(=O)c2ccccc2C1=O`, the Potency result in assay [1], in assay [3], in assay [5], in [6], in [10] and in assay [12] was “inactive” each time. Besides, the Potency result in assay [13] and in [14] was “inactive” in each case. The Potency in assay [2] was 54.5 µM (active); in assay [4], 61.1 µM (active); in assay [7] it was 60.5 µM (active); in [9], 68.6 µM (active); in [11], 60.5 µM (active). Besides, the molecule was called inactive in assay [8], in [15] and in assay [16].

Take `CCOC(=O)C1OC1c1ccccc1` (stereo not given): the Potency entry in assay [1], in assay [2], in assay [3], in assay [6], in [7] and in assay [9] was “inactive” throughout. For the same molecule, the Potency result in assay [13] is “inactive”. The Potency in assay [5] is 49.5 µM (active). Besides, the molecule was called inactive in [17] and in assay [8].

As for `Oc1c(Cl)cc(Cl)c(Cl)c1Cl`, the Potency result in [1], in assay [2], in assay [3], in assay [5], in [6] and in assay [7] was “inactive” throughout. The Potency result in assay [10], in assay [11] and in assay [14] was “inactive” each time. For the same molecule, the Potency is 47.5 µM (active) and 61.1 µM (active) in assay [4]; 48.6 µM (active) in assay [9]. Moreover, the molecule was called inactive in assay [8], in [15] and in assay [16].

Turning to `NCc1cccc(CN)c1`, the Potency entry in [1], in assay [2], in [3], in [4], in assay [5] and in assay [6] was “inactive” throughout. Also, the Potency result in assay [7], in assay [9], in [10], in assay [18], in assay [12] and in assay [13] was “inactive” throughout. For the same molecule, the Potency entry in [14] was “inactive”. The result in assay [8], in assay [15] and in [16] was inactive.

On to `NC(=O)NNc1ccccc1`, for which the Potency result in assay [1], in assay [2], in [3], in assay [5], in [6] and in [7] was “inactive” throughout. In addition, the Potency entry in assay [9], in [10], in assay [18], in assay [11], in [12] and in assay [13] was “inactive” in each case. In addition, the call in assay [19], in [17], in [8], in assay [15] and in assay [16] was inactive.

`CCCCOCCOCCOC(=O)CCCCC(=O)OCCOCCOCCCC`: the Potency result in assay [1], in assay [2], in assay [3], in assay [4], in assay [5] and in assay [6] was “inactive” each time. Moreover, the Potency entry in assay [7], in [9], in assay [10], in assay [18], in assay [11] and in assay [12] was “inactive” throughout. Also, the Potency result in assay [13] and in assay [14] was “inactive” throughout. The molecule was classed as inactive in [8], in assay [15] and in assay [16].

As for `O=S(=O)(Oc1ccc(Cl)cc1Cl)c1ccccc1`, the Potency entry in assay [1], in assay [2], in [3], in assay [4], in assay [5] and in assay [6] was “inactive” each time. For the same molecule, the Potency result in [7], in assay [9], in assay [11], in assay [12], in assay [13] and in assay [14] was “inactive” throughout. In addition, the molecule was called inactive in assay [8], in assay [15] and in assay [16].

As to `C=C1C2CCC(C2)C1(C)C` (stereo not given), the Potency result in assay [1], in assay [3], in assay [4], in [5], in assay [6] and in [7] was “inactive” each time. Further, the Potency entry in [9], in [10], in assay [18], in assay [11], in assay [12] and in assay [13] was “inactive” in each case. For the same molecule, the Potency entry in assay [14] is “inactive”. Further, the molecule was classed as inactive in assay [17], in assay [8], in [15] and in [16].

As for `CC(C)(N=C=O)c1cccc(C(C)(C)N=C=O)c1`, the Potency result in assay [1], in assay [2], in assay [3], in assay [5], in [6] and in assay [7] was “inactive” in each case. Also, the Potency result in assay [9] and in [13] was “inactive” throughout. Moreover, the outcome in assay [17], in assay [8], in assay [15] and in assay [16] was inactive. Besides, the Potency in assay [12] was 68 µM (active) and inactive.
